An excerpt weighted towards active compounds, which were near 2.4% of everything screened.
ALOX15B inhib – 15-hLO-2 (ALOX15B) enzyme inhibition; O15296; purified 15hLO-2, xylenol orange hydroperoxide absorbance; Potency, µM (top dose mostly 57.1 µM), most hits filed as inhibitors; 110,000 tested, 0.56% active; AID 881; also: nearly all actives have a fitted effect of over 60% in size
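Read-out: hydroperoxide product oxidises ferrous iron, measured as xylenol orange complex via the 573-to-405 nm absorbance ratio after 30 min. Reaction: 50 nM enzyme, 15 min compound preincubation, 45 uM arachidonic acid, 90 min RT, Hepes pH 7.5 with Triton X-100.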
Tau filament bind – tau filament binding. 71,000 tested, 2% active. recombinant tau filaments, thioflavin S fluorescence, 15 h; filaments grown with octadecylsulfate alongside compound. Potency, µM (series often up to 57.1 µM). P10636;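 also: actives lower thioflavin S fluorescence by blocking filaments or displacing dye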
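His-tagged recombinant human tau (exons 2, 3 and 10 included), 1 uM, was induced to fibrillize by 30 uM sodium octadecylsulfate with compound present. After 15 h at 37 C, thioflavine S fluorescence (ex 450, em 510 nm) was read.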
Caspase-1 inhib – blocks human caspase-1 allosterically or competitively; P29466; Caspase-1 enzyme, Ac-WEHD-AFC fluorogenic rate; Potency, µM (series often up to 57.5 µM), actives largely listed as inhibitors; 75,000 tested, 0.03% active; AID 900
Casp7 inh – caspase-7 (human) inhibition, allosteric or competitive; 75,000 tested, 0.02% active; recombinant caspase-7, Ac-DEVD-AFC fluorescence rate; Potency, µM (series often up to 57.5 µM), hits mostly inhibitors; P55210; active = well fitted inhibition curve with a large enough effect in the main read-out, with a control signal flat, not every such curve was filed as active; inconclusive = small, poorly fitted or top-dose-only effect, or a change in a side signal
Hsp90 Hop PPI – changes Hsp90-Hop TPR2A binding signal, up or down; AlphaScreen TPR2A-His6 binding biotin-Hsp90 C-terminal peptide; Potency, µM (highest dose often 57 µM); 71,000 tested, 0.44% active; AID 595; active = well fitted curve in either direction with a large enough effect; inconclusive = small, poorly fitted or top-dose-only effect, or another doubt
ALOX15 inhib – 15-hLO (ALOX15) enzyme inhibition | Potency, µM (top dose mostly 57.1 µM), most hits filed as inhibitors | 74,000 tested, 1.4% active | P16050 | purified 15hLO-1, xylenol orange hydroperoxide absorbance | AID 887; also: nearly all actives have a fitted effect of over 55% in size
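Readout: Fe(III)-xylenol orange absorbance, 573-to-405 nm ratio as reaction progress. Enzyme 40 nM purified human 15hLO-1, substrate 50 uM arachidonic acid, 6 min RT after 15 min compound preincubation; Hepes pH 7.5 buffer with Triton X-100.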
Numbers stand for hits; - = inactive; ? = inconclusive; . = not tested or not shown; [ ] = remark or other dose. Unless noted, calls follow the shape of the dose curve; as a rule, active = well fitted curve in the direction sought with a large enough effect; inconclusive = small, poorly fitted or top-dose-only effect, or another doubt; inactive = no such curve, though single readings can be large; an effect the other way counts as inactive or inconclusive.

SMILES	ALOX15B inhib	Tau filament bind	Caspase-1 inhib	Casp7 inh	Hsp90 Hop PPI	ALOX15 inhib
CCOc1ccc(C2c3c(oc4cc(C)c(C)cc4c3=O)C(=O)N2CCCN2CCOCC2)cc1 (stereo not drawn)	-	16µM	-	-	-	-
Nc1ccc(N(c2ccccc2)c2ccc(N)cc2)cc1	0.63µM	.	.	.	.	.
COc1ccc(N2CCN(C(=O)CSc3nnnn3-c3ccc4c(c3)OCCO4)CC2)cc1	-	-	-	-	-	-
Cc1ccc(C(=O)[C@@H]2[C@@H]3[C@@H](C(=O)[C@@H]4OC[C@H]3O4)[C@@H]3C=Cc4ccccc4N23)cc1	.	32µM	.	.	?	.
CC(C)CC(C(=O)Nc1oc(-c2ccco2)c(-c2ccco2)c1C#N)N1C(=O)c2ccccc2C1=O (stereo not drawn)	?	?	?	?	?	25µM
O=C(NC(=S)Nc1ccc(N2CCCCC2)cc1)c1cccs1	20µM	.	.	.	.	.
O=C(CSc1ccc2nnc(-c3ccccc3)n2n1)N1CCN(c2ccccc2)CC1	.	1.6µM	-	-	-	-
COCCNc1nc(-c2ccccc2C)nc2ccccc12	-	-	-	-	-	-
CCCCc1nnc(NC(=O)CSc2nc(=O)cc(N)n2-c2ccccc2)s1	-[2.29 µM]	-	-	-	-	-
N#CC1=C2SCN(c3ccccc3)CN2C(=O)CC1c1c(Cl)cccc1Cl (stereo not drawn)	7.94µM	-	-	-	-[2.3 µM]	3.16µM
CC(Oc1ccccc1F)C(=O)NCCN1CCCCC1 (stereo not drawn)	-	-	-	-	-	-
N#CC(=C1CCCC1)c1nc(-c2cc3ccccc3oc2=O)cs1	-	.	.	.	.	.
CCCc1cc(=O)[nH]c(/N=C(/NC(=O)C(C)N2C(=O)c3ccccc3C2=O)Nc2ccccc2)n1 (stereo not drawn)	-	-	-	-	-	-
CC1=C(/C=C/C(C)=C\C=C\C(C)=C\C(=O)O)C(C)(C)CCC1	-[0.0915 µM]	.	.	.	.	.
Cc1ccc(C2OCC3(CO)COC(c4ccc(C)cc4)N23)cc1 (stereo not drawn)	-	.	.	.	.	.
O=C(O)CCN1C(=O)c2ccccc2C1=O	-[2.29 µM]	-	-	-	-	-
O=[N+]([O-])c1ccc(N2N=C(c3ccco3)CC2c2ccccc2)cc1 (stereo not drawn)	13µM	.	.	.	.	.
COc1ccc(NC(=O)N(CCCN(C)C)Cc2cc3cc(OC)ccc3[nH]c2=O)cc1	.	-	-	-	-	-
N#Cc1c(-c2cccnc2)c2c([nH]c1=S)CCCC2	20µM	.	.	.	.	.
C/C(=C\C(=O)c1ccc(C)o1)Nc1ccc2c(c1)OCO2	-	12.6µM	-	-	-	-
c1ccc(CSc2nnc3c(n2)OC(c2ccco2)Nc2ccccc2-3)cc1 (stereo not drawn)	?	3.98µM	-	-	-[11 µM]	-[11.4 µM]
CC1=CCc2c(cc3oc(C)cc(=O)c3c2O)OC1	-	.	-	-	.	20µM
COc1ccccc1CNc1ccc(N2CCCCC2)cc1	-[2.29 µM]	10µM	-	-	?	16µM
Cc1ccc(-c2nnc3ccc(SC(C)C(=O)O)nn23)cc1 (stereo not drawn)	?	-	-	-	-	10µM
Fc1c(F)c(F)c(CSc2nc3ccccc3[nH]2)c(F)c1F	-	-	-	-	4µM	?
SMILES	ALOX15B inhib	Tau filament bind	Caspase-1 inhib	Casp7 inh	Hsp90 Hop PPI	ALOX15 inhib
Cc1cc(C)n(-c2nc3ccccc3c(=O)n2OCC(=O)OCc2ccccc2)n1	-	-	-	-	-	-
Cc1ccc(OCC(=O)NNC(=O)CCC(=O)NCc2ccccc2)cc1	-	.	.	.	.	.
CCCCCCC/C=C\CCCCCCCCC(=O)O	?	?	-	-	-	?
CC(=O)Nc1ccc(S(=O)(=O)Nc2nc(C)cc(-n3nc(C)cc3C)n2)cc1	-	-[11.4 µM]	-	-	-[11 µM]	-[11.4 µM]
O=C(c1ccco1)N1CCN(C2=NS(=O)(=O)c3ccccc32)CC1	-	-	-	-	-	-
CC1(c2cc([N+](=O)[O-])cc([N+](=O)[O-])c2)CC(C)(C)N(C(=O)c2ccccc2)c2ccccc21 (stereo not drawn)	-	.	.	.	.	.
CSc1nc(C)cc(/C=C\c2ccccc2)c1C#N	-	.	.	.	.	.
CCOc1ccccc1C(=O)NCC(=O)OCC(=O)NCCc1ccc(S(N)(=O)=O)cc1	-	-	-	-	-	-
COC(=O)c1ccc(C)cc1	-	-	-	-	-	-
O=C(Cn1c(NCCO)nc2ccccc21)c1cccs1	-	-	-	-	-	-
Cc1ccc2c(CC(=O)OCc3cc(=O)n4c(n3)sc3ccccc34)coc2c1	-	.	.	.	.	.
O=C1c2ccccc2C(Nc2ccc3c(c2)OCCO3)N1Cc1ccccc1 (stereo not drawn)	-	20µM	-	-	?	-
COc1cc(CNc2ccc3[nH]c(=O)[nH]c3c2)ccc1OCC(=O)NC(C)(C)C	-	13µM	?	-	-	25µM
Cc1nn2c(c1-c1ccccc1)NC1=C(C(=O)CCC1)C2c1cccnc1 (stereo not drawn)	.	-	-	-	-	-
CN(C)/C=C1/Sc2ccccc2C1=O	-	.	-	-	.	-
CN1/C(=C/C2CC(=O)NC2=O)C(C)(C)c2ccccc21 (stereo not drawn)	-	.	.	.	.	.
O=C(CSCc1nc2ccccc2[nH]1)N1CCN(c2ccc(F)cc2)CC1	-	20µM	-	-	-	-
c1cncc(-c2cc(NCc3cccs3)ncn2)c1	?	-	-	-	-	25µM
COc1ccc(-c2ncc3ccccn23)cc1	-	20µM	-	-	-	-
CN(C)c1ncc2nc(CCc3ccccc3)c(=O)n(-c3ccccc3)c2n1	-	-	.	?	20µM	?
CCOc1ccccc1N1C(=O)CC(Nc2ccc(N3CCOCC3)cc2)C1=O (stereo not drawn)	15.8µM	?	-	-	-[11 µM]	?
NC(=O)c1cccc2c3c([nH]c12)CCCC3	-	-	.	?	?	3.2µM
O=[n+]1cc(-c2ccccc2)n([O-])c2c1CCC2	-	-	-	-	-	-
O=C(OCCN1CCOCC1)c1cccnc1	-	-	-	-	-	-
OCCN1CCN(C(c2cccs2)c2ccc3cccnc3c2O)CC1 (stereo not drawn)	-	6.3µM	-	-	32µM	4µM
CC(=O)N1CCN(c2ccc(NC(=O)c3ccc(C(C)(C)C)cc3)cc2)CC1	-[11.4 µM]	?	-	-	?	-
N#CC(C#N)=c1ccc2c(c1)N1C3=C(CCCC3)CC3CCCCC31N=2 (stereo not drawn)	-	1.6µM	-	-	?	-
O=c1oc2c(O)c(O)cc3c(=O)oc4c(O)c(O)cc1c4c23	-	?	-	-	31.6µM	?
CN(C)c1ncc2nc(-c3ccc(Cl)cc3)c(=O)n(C3CC3)c2n1	-	-	.	?	-	-
COCCNS(=O)(=O)c1cc(OC)c(Cl)cc1Cl	-	-	-	-	-	-

Screens (PubChem BioAssay)
